Results published in PubChem BioAssay AID623994 (NMMLSC, 2012).
Potency and affinity values are given separately. The source made the active and inactive calls.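 The calls were made as follows: active = compounds whose fitted concentration for half the maximal dye retention is below 100 µM; inactive = the rest.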

biological target: Multidrug resistance protein CDR2 (Candida albicans (strain SC5314 / ATCC MYA-2876)) (UniProt P78595); assay: CaCDR2 efflux pump inhibitors in yeast, dose response, S. cerevisiae AD1-8u, singleplex, Cherry Pick2 set (AID 623994); settings: S. cerevisiae AD1-8u expressing CaCDR2, Nile Red efflux; series mostly up to 100 µM; Nile Red retention, efflux inhibition: at the top concentration
Sequence (P78595 whole entry, looked up): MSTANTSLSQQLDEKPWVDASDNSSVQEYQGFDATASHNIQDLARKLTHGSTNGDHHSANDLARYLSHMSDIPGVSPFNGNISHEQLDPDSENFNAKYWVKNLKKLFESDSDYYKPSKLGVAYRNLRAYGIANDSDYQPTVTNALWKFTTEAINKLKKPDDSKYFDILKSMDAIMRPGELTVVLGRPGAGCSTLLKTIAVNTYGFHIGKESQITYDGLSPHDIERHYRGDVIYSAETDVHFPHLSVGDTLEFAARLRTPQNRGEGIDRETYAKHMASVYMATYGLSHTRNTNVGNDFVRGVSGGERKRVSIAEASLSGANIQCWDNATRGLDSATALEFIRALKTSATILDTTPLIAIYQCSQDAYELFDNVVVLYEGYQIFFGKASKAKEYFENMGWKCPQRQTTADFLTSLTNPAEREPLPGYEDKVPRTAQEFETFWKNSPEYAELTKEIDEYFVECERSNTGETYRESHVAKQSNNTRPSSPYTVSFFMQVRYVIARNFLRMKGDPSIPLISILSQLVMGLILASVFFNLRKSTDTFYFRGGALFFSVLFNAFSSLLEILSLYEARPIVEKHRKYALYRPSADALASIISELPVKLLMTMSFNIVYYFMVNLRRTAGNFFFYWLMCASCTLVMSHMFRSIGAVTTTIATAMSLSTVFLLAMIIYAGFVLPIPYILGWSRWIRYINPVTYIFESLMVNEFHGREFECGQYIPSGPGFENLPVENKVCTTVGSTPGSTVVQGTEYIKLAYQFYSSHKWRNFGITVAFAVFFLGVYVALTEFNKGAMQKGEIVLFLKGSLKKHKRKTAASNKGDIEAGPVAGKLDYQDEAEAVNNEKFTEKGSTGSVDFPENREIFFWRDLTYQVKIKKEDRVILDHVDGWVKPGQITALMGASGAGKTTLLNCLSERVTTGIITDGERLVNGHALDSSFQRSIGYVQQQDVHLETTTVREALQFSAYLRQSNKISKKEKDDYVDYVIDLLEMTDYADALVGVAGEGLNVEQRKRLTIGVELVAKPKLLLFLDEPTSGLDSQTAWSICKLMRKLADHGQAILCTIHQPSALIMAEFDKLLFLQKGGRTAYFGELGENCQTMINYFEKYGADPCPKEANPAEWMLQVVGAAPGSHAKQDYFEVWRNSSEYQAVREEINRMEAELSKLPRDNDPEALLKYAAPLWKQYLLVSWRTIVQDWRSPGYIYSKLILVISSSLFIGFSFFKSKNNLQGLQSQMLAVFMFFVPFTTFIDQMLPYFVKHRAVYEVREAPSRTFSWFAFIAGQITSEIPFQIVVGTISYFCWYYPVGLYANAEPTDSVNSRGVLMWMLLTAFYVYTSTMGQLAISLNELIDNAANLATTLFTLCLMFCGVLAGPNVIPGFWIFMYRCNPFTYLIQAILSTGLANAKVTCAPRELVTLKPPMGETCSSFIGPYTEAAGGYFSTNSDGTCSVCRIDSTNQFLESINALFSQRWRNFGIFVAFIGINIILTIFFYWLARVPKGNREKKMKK

Nile Red retention, efflux inhibition, inactive:
COc1ccc(N2CCN(C(=O)C3CCCN(c4ncnc5c4nc4n5CCCCC4)C3)CC2)cc1 (centres undefined) 0.54%
NS(=O)(=O)c1ccc(N2N=C(c3ccc(Br)cc3)CC2c2ccc(F)cc2)cc1 (centres undefined) -3.65%
COc1ccc(O)c(C(=O)c2cnc3c(c2)CN(C)C(=O)N3)c1 -9.23%
CCc1ccc(C2=NN(c3ccc(S(N)(=O)=O)cc3)C(c3ccc(F)cc3)C2)cc1 (centres undefined) -3.46%
C[C@@]12C(=O)Nc3cc(F)c(F)cc3C(=O)N1[C@H]1c3cc(Cl)ccc3OC[C@@H]1[C@@H]2c1ccccc1 8.62%
Cc1ccc2c(c1)[C@H]1[C@H](CO2)[C@H](c2ccccc2)[C@]2(C)C(=O)Nc3cc(F)c(F)cc3C(=O)N12 -0.35%
CCC(=O)N1CCN(c2ccc(Cl)cc2NC(=O)c2ccc3c(c2)OCCO3)CC1 -3.15%
COc1cc(OC)c2ccc(=O)oc2c1C(CCN1CCCC1)c1ccc(N(C)C)cc1 (centres undefined) -2.33%
O=C(c1ccoc1)N1CCC2(CC1)Oc1ccc(F)cc1C(=O)C21CC(c2ccc(Cl)cc2)=NO1 (centres undefined) -6.86%
O=C(C1CCCN(c2ncnc3c2nc2n3CCCCC2)C1)N1CCN(c2ccccc2)CC1 (centres undefined) -1.78%
COc1ccc(C2CC(c3ccccc3C(F)(F)F)=NN2c2ccc(S(N)(=O)=O)cc2)cc1 (centres undefined) -2.63%

outcome, inactive:
COc1ccc(CNC(=O)C(C#N)c2nc3ccccc3nc2N2CCN(C)CC2)cc1 (centres undefined)
CC1CN(c2nc3ccccc3nc2C(C#N)C(=O)NCc2ccc3c(c2)OCO3)CC(C)O1 (centres undefined)
Cc1ccc(O)c(C(=O)c2cnc3c(c2)CN(CCC(C)C)C(=O)N3)c1
